MARV entry inh = blocks Marburg virus binding to or entry into cells. Marburg virus pseudotyped entry inhibition, cell reporter. Potency, µM (doses to about 37.8 µM), without a hit: at the top dose activity change, negative = inhibition, hits mostly inhibitors. 300,000 compounds, 1.8% hits; calls by dose curve; tested in HEK293 cells; note: potency is the fitted concentration of half-maximal effect
HCV inhibitor = blocks hepatitis C virus; Huh7.5.1 HCVcc-Cre infection, luciferase reporter, 44 h; 340,000 compounds, 3.4% hits; Potency, µM (highest dose often 41.8 µM), for inactives: at the highest dose activity change, negative = inhibition, actives largely listed as inhibitors; note: potency is the fitted concentration of half-maximal effect
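Infectious HCVcc-Cre (~0.5 moi) was added to cells just after compound, with cells seeded 4 h earlier at 1,000 per well. Luciferase activity after 44 h culture reported infection; substrate was incubated 15 min at room temperature before reading.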
HCMV antiviral = inhibitors of human cytomegalovirus; AID 1259415; 410,000 compounds, 4.5% hits; HFF cells, HCMV-luciferase reporter, 72 h; hits give low values; activity change, negative = inhibition, % at 57.5 µM; in the data active = activity change below about -60%; inconclusive = no clear call, values can overlap the other calls; inactive = above about -39%
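Two compound doses tested in HFFs infected with HCMV-luciferase, MOI 1 PFU/cell, 72 h at 37C. Lysate luminescence read with OneGlo; data normalized against buffer-only and 10uM Salinomycin inhibitor controls.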
FMDV antiviral = antivirals against foot and mouth disease virus; Potency, µM (top dose mostly 57.9 µM), without a hit: top-dose activity change, negative = inhibition, actives largely listed as inhibitors; FMDV antiviral cell-based qHTS; 410,000 compounds, 1.2% hits; AID 1159524; calls by dose curve; tested in HEK293T cells; note: read-out not given here; potency is the fitted concentration of half-maximal effect; nearly all actives have a fitted effect of over 45% in size
FBPA Giardia inh = blocks Giardia fructose-bisphosphate aldolase activity; A8B2U2; Potency, µM (titrated, usually from 59.6 µM), without a hit: at the top dose activity, negative = inhibition, hits mostly inhibitors; purified Giardia FBPA; 290,000 compounds, 0.71% hits; note: potency is the fitted concentration of half-maximal effect; nearly all actives have a fitted effect of over 55% in size
Target sequence (A8B2U2 whole entry, looked up): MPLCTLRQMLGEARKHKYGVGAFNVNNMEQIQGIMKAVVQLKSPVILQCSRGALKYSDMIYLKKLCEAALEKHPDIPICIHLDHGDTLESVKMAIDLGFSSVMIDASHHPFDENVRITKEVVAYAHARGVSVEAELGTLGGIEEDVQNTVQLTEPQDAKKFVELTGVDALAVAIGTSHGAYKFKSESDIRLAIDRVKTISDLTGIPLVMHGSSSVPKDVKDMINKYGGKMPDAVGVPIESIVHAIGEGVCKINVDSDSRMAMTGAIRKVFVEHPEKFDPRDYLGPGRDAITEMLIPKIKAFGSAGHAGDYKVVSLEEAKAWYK
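40 nM FBPA preincubated 10 min at RT with compound (up to 57.5 uM final), then substrate plus GAPDH/TPI/NAD/arsenate coupling and diaphorase/resazurin added. Fluorescence read after 20 min at RT, 525/598 nm.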
Lassa entry inh = inhibitors of Lassa virus binding or cell entry; 300,000 compounds, 1.2% hits; AID 540256; Lassa virus pseudotype entry inhibition, cell reporter; Potency, µM (titrated, usually from 37.9 µM), inactives show top-dose activity change, negative = inhibition, actives largely listed as inhibitors; calls by dose curve; tested in HEK293 cells; note: potency is the fitted concentration of half-maximal effect; nearly all actives have a fitted effect of over 50% in size
* hit, by the source's call; ? = inconclusive; · = no result shown; ! = repeats disagree; [ ] = remark or other dose. Sampled rows, rich in hits. Any-hit rate of the full collection: about 8.3%. Unless noted, calls come from the whole dose curve; as a rule, active = well fitted curve in the direction sought with a large enough effect; inconclusive = small, poorly fitted or top-dose-only effect, or another doubt; inactive = no such curve, though single readings can be large; an effect the other way counts as inactive or inconclusive. % is set by controls: 0 for no effect and ±100 for the full control effect.

SMILES	MARV entry inh	HCV inhibitor	HCMV antiviral	FMDV antiviral	FBPA Giardia inh	Lassa entry inh
COc1ccc(-c2[nH]c(-c3ccc(F)cc3)nc2SCC(=O)Nc2ccc(OC)c(OC)c2)cc1	?	·	-34	-15%	·	-27%[46.1 µM]
COc1ccc(NC(=O)CCCS(=O)(=O)c2nc(-c3ccc(OC)c(OC)c3)cc(C(F)(F)F)n2)cc1OC	?	·	-100*	32µM*	·	?
Cc1ccc(NC(=O)c2cc3c(=O)n(Cc4cccnc4)ccc3nc2C)cc1F	·	·	-2	-3%	·	4%[46.1 µM]
N#CCOc1nc(N2CCCCC2)nc(N2CCCCC2)n1	·	14µM*	-37	?	1%	·
O=C(Nc1nc(-c2cc3ccccc3oc2=O)cs1)c1ccco1	·	-5%	-63*	3%	-1%	·
Cc1[nH]c(-c2ccco2)nc1C(=O)O	9%	18%	-111*	6%	?	14%
Cc1cc(C)c(Cn2cnc(-c3ccc([N+](=O)[O-])cc3)c2)c(C)c1	?	11µM*	?	·	1%	-16%
COc1cc(C(=O)Nc2ccccc2N2CCCCC2)cc(OC)c1OC	-29%	?	?	?	0%	?
CCOC(=O)Cn1cc(C(=O)c2cccs2)c2ccccc21	?	8.9µM*	100	-1%	0%	3%
CCOC(=O)c1c(C)n(S(=O)(=O)c2ccc(C)cc2)c2ccc(NS(=O)(=O)c3ccc(C)cc3)cc12	-30%[46.1 µM]	·	23	-6%	·	6.3µM*
O=C(CCCCCn1c(=S)[nH]c2ccc(N3CCOCC3)cc2c1=O)NCc1ccccc1	6%	?	-30	-13%	-4%	-7%
COC1(OC)C=CC(=O)C=C1NC(=O)c1ccccc1OC(C)=O	·	·	-78*	?	·	·
Cc1ccc(-c2nc(N)nc(N)n2)c(C)c1	·	-11%	-95*	-3%	·	·
COc1cc([C@@H]2c3cc4c(cc3C(OC3OC5COC(C)OC5C(O)C3O)C3COC(=O)[C@@H]32)OCO4)cc(OC)c1O (some centres undefined)	·	·	·	·	0%	·
COc1ccccc1OCC(=O)OC/C(O)=C(\C#N)c1nc2ccccc2[nH]1	·	-12%	-99*	2%	-2%	·
COc1cc2c3cc1Oc1c(OC)c(OC)cc4c1[C@@H](Cc1ccc(O)c(c1)Oc1ccc(cc1)C[C@@H]3N(C)CC2)N(C)CC4	·	·	·	·	-23%	·
CNC(=O)c1sc(N2N=C3/C(=C/c4ccccc4)CCCC3C2c2ccccc2)nc1C (centres undefined)	?	10µM*	-39	?	-10%	?
O=C(N/N=C/C=C\c1ccco1)c1ccccn1	-22%	-5%	19	67%	?	0%
Nc1nc(=S)c2[nH]c(=S)[nH]c2[nH]1	-2%[46.1 µM]	-8%	-12	-3%	·	-7%[46.1 µM]
O=C(Nc1cccc(C(=O)Nc2ccc(F)cc2F)c1)c1ccccc1	·	?	-4	27%	-8%	·
NCCc1ccc(OCc2ccccc2)c(OCc2ccccc2)c1	?	7.9µM*	-94*	-23%	·	?
CC[C@@H](c1ccccc1)n1c(=O)n2n(c1=O)[C@H]1[C@H](O)[C@H]3O[C@@H]3/C(=N/OCC(C)C)[C@@H]1CC2	·	·	·	·	1%[12.9 µM]	·
COCc1cc(C)nc(SCC(=O)Nc2cc3c(cc2C#N)OCO3)c1C#N	-16%	10µM*	-32	2%	5%	2%
C=CCN1C[C@H](C)N(C(c2ccc(C(=O)N(CC)CC)cc2)c2cccc(OC)c2)CC1C (some centres undefined)	·	·	-65*	·	·	·
CCCCCCN1C[C@H](O)[C@@H](n2cc(-c3ccc(F)cc3)nn2)C[C@@H]1c1ccc(Cl)cc1	·	·	2	?	·	·
SMILES	MARV entry inh	HCV inhibitor	HCMV antiviral	FMDV antiviral	FBPA Giardia inh	Lassa entry inh
O=C(Nc1nc(-c2ccc3c(c2)OCCO3)cs1)c1ccco1	·	·	0	·	·	·
CCCN(CCC)c1ncnc2nc[nH]c12	·	-5%	-88*	-16%	-8%	·
CN1CCN(c2ccc(NC(=S)NC(=O)c3cccc4ccccc34)cc2)CC1	·	11µM*	0	12%	-5%	·
CCOc1ccc(NC(=O)NCc2ccccn2)cc1	·	6%	-8	28%	-4%	·
CCCCn1c(SCC(=O)c2cc(OC)ccc2OC)nc2cc(S(N)(=O)=O)ccc21	-1%	-29%	-20	-15%	-6%	25%
Cc1ccccc1NC(=O)C(C)OC(=O)C1CC(=O)N(Cc2ccco2)C1 (centres undefined)	·	16%	-102*	-2%	·	·
CC(=O)Oc1cc2c(C(=O)NCCCN3CCOCC3)c(C)oc2c2ccccc12	?	11µM*	18	-22%	?	-2%
COc1ccc(CCN(C)CC(O)c2ccccc2)cc1OC (centres undefined)	3%[46.1 µM]	-8%	-74*	-6%	?	20%
O=[N+]([O-])c1ccc(NN=Cc2cccc([N+](=O)[O-])c2)cc1	2%[46.1 µM]	?	-11	-8%	·	-4%[46.1 µM]
Cc1nn(-c2cc(N3CCCCCC3)ccc2[N+](=O)[O-])c(=O)c2ccccc12	-27%	13µM*	-32	0%	1%	?
O=C(CCCn1c(=S)[nH]c2cc3c(cc2c1=O)OCO3)NCCc1ccc(Cl)cc1	·	·	-74*	-21%	·	·
COc1nc(N2CCCCCC2)nc(N2CCCCCC2)n1	-9%	10µM*	?	?	9%	15%
Cn1ccc2c(-c3ccc(F)cc3)cc3c(c21)C1CCC3O1 (centres undefined)	·	·	·	·	·	1%[46.1 µM]
Cc1ccccc1/C=N/NC(=O)c1sccc1C	-24%	-9%	34	-15%	1%	-14%
COc1nc(OCC#N)nc(N2CCCCC2)n1	-7%	-4%	?	-13%	3%	-3%
O=C(N/N=C1/C[C@@H](O)[C@@H](O)[C@@H]2[C@@H]3C(=O)N(Cc4ccccc4)C(=O)[C@H]3CC[C@H]12)OCc1ccccc1	·	·	·	·	-1%[12.9 µM]	·
CCCCNC1C(CC)C(CCC)C(C#N)(C#N)C1(C#N)C#N (centres undefined)	?	13µM*	·	32µM*	-2%	?
C[C@@H]1Cc2c(Cl)cc(C(=O)N[C@H](Cc3ccccc3)C(=O)O)c(O)c2C(=O)O1	·	·	·	·	-5%	·
CC(=O)OC1CC(OC(C)=O)[C@]2(C)C(CC(=O)[C@]3(C)C2CC[C@@]2(C)C(C(=O)O)OC(=O)C4OC423)C1(C)C (some centres undefined)	·	·	·	6%	0%	·
CCCCc1cc2c(cn1)=C(OC(=O)c1cccs1)C(C)(OC(=O)CC)C(=O)C=2 (centres undefined)	28%[14.2 µM]	·	·	·	-2%[12.9 µM]	·
Cc1ccc(Cl)cc1NC(=O)Nc1cccs1	10µM*	1%	?	4%	-13%	-3%
CN(C)c1ccc(-c2ccc3ncnc(N(C)Cc4ccco4)c3c2)cc1	·	·	·	-16%	-27%	·
COc1ccc(N2CCN(C(CNS(=O)(=O)c3ccc(OC)c(C)c3)c3ccco3)CC2)cc1 (centres undefined)	·	·	-28	-3%	·	5.6µM*
